Test results: PubChem BioAssay AID1159580 (chemical genetic matrix, 2015)
The campaign covered roughly 5,500 compounds. About 2,000 (36%) were called active. Inconclusive results (about 18%) are left out. Cut-off read from the data, not from the text of the source: active = normalized growth mostly below about 0.91 (no sharp cut-off); inconclusive = no clear call, values can overlap the other calls; inactive = mostly above about 0.92. The list shows a part of the results.

Assay: chemical genetic growth profiling, strain panel (AID 1159580);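 note: tested at 20 µM; growth read once vehicle control cultures reached saturation at 30 °C; 1 = growth at the plate median or of vehicle wells; lower values mean less growth of the strain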
Details: S. cerevisiae deletion strains, growth OD

Measured: normalized growth

CCN(CCCc1ccccc1)CCCc1ccccc1
inactive: locus YJL187C, strain SWE1, stronger effect = lower value 0.991 | locus YJR043C, strain POL32, stronger effect = lower value 0.949 | locus YJR066W, strain TOR1, stronger effect = lower value 0.985 | locus YKL009W, strain mrt4, stronger effect = lower value 1.01 | locus YKL068W, stronger effect = lower value 1.01 | locus YKL085W, strain MDH1 (second series), stronger effect = lower value 1 | locus YKL085W, strain MDH1, stronger effect = lower value 1 | locus YKL160W, strain elf1, stronger effect = lower value 0.935 | locus YKR001C, strain vps1, stronger effect = lower value 1.02 | locus YKR026C, strain gcn3, stronger effect = lower value 0.983 | locus YKR091W, strain srl3, stronger effect = lower value 0.99 | locus YLL001W, strain dnm1, stronger effect = lower value 0.914 | locus YLL026W, stronger effect = lower value 0.997 | locus YLL041C, strain sdh2, stronger effect = lower value 0.989 | locus YLR027C, strain aat2, stronger effect = lower value 0.982 | locus YLR039C, strain RIC1, stronger effect = lower value 1.04 | locus YLR058C, strain SHM2, stronger effect = lower value 1.02 | locus YLR102C, strain apc9, stronger effect = lower value 1.02 | locus YLR113W, strain HOG1, stronger effect = lower value 1.01 | locus YLR221C, strain rsa3, stronger effect = lower value 0.961 | locus YLR258W, strain gsy2, stronger effect = lower value 0.973 | locus YLR262C, strain YPT6, stronger effect = lower value 1.06 | locus YLR268W, strain sec22, stronger effect = lower value 1.03 | locus YLR320W, strain mms22, stronger effect = lower value 0.894 | locus YLR330W, strain CHS5, stronger effect = lower value 0.994 | locus YLR342W, strain FKS1 (second series), stronger effect = lower value 0.963 | locus YLR342W, strain FKS1, stronger effect = lower value 0.981 | locus YLR357W, strain rsc2, stronger effect = lower value 0.953 | locus YLR370C, strain arc18, stronger effect = lower value 0.963 | locus YLR371W, strain rom2, stronger effect = lower value 1.02 | locus YLR384C, strain iki3, stronger effect = lower value 0.983 | locus YLR418C, strain cdc73, stronger effect = lower value 0.988 | locus YML016C, strain PPZ1, stronger effect = lower value 1.01 | locus YML032C, strain rad52, stronger effect = lower value 1.01 | locus YML120C, strain ndi1, stronger effect = lower value 0.943 | locus YML124C, strain tub3, stronger effect = lower value 1.02 | locus YMR058W, strain fet3, stronger effect = lower value 0.97 | locus YMR078C, strain ctf18, stronger effect = lower value 1.03 | locus YMR125W, strain sto1, stronger effect = lower value 0.96 | locus YMR129W, stronger effect = lower value 0.984 | locus YMR205C, strain PFK2, stronger effect = lower value 0.952 | locus YMR223W, strain ubp8, stronger effect = lower value 1.02 | locus YMR231W, strain pep5, stronger effect = lower value 0.99 | locus YMR307W, strain GAS1, stronger effect = lower value 1.06 | locus YNL067W, strain RPL9B, stronger effect = lower value 1.02 | locus YNL071W, strain lat1, stronger effect = lower value 0.973 | locus YNL153C, strain GIM3, stronger effect = lower value 1 | locus YNL183C, strain NPR1, stronger effect = lower value 0.957 | locus YNL209W, strain ssb2, stronger effect = lower value 0.975 | locus YNL233W, strain BNI4, stronger effect = lower value 1.03 | locus YNL248C, strain rpa49, stronger effect = lower value 0.951 | locus YNL250W, strain rad50, stronger effect = lower value 1.02 | locus YNL271C, strain bni1, stronger effect = lower value 1.04 | locus YNL298W, strain CLA4, stronger effect = lower value 1.03 | locus YNL307C, strain MCK1, stronger effect = lower value 1.04 | locus YNL322C, strain KRE1 (second series), stronger effect = lower value 0.992 | locus YNR049C, strain mso1, stronger effect = lower value 0.977 | locus YNR052C, strain pop2, stronger effect = lower value 1.03 | locus YOL006C, strain TOP1, stronger effect = lower value 0.909 | locus YOL012C, strain htz1 0.929 | locus YOL147C, strain pex11, stronger effect = lower value 1.03 | locus YOR001W, strain rrp6, stronger effect = lower value 0.982 | locus YOR061W, strain CKA2, stronger effect = lower value 1.01 | locus YOR069W, strain VPS5, stronger effect = lower value 1.01 | locus YOR070C, strain gyp1, stronger effect = lower value 0.979 | locus YOR080W, strain dia2, stronger effect = lower value 0.984 | locus YOR083W, strain WHI5, stronger effect = lower value 0.93 | locus YOR106W, strain vam3, stronger effect = lower value 0.961 | locus YOR136W, strain idh2, stronger effect = lower value 1.03 | locus YOR144C, strain elg1, stronger effect = lower value 1.03 | locus YOR184W, strain ser1, stronger effect = lower value 1.05 | locus YOR231W, strain MKK1, stronger effect = lower value 1.01 | locus YOR265W, strain rbl2, stronger effect = lower value 1 | locus YOR270C, strain vph1, stronger effect = lower value 0.885 | locus YOR290C, strain snf2, stronger effect = lower value 0.919 | locus YOR316C, strain cot1, stronger effect = lower value 1.03 | locus YPL051W, strain arl3, stronger effect = lower value 0.93 | locus YPL078C, strain atp4, stronger effect = lower value 0.932 | locus YPL106C, strain sse1, stronger effect = lower value 0.947 | locus YPL240C, strain hsp82, stronger effect = lower value 0.996 | locus YPL241C, strain CIN2, stronger effect = lower value 1 | locus YPL256C, strain CLN2, stronger effect = lower value 1.01 | locus YPR119W, strain clb2, stronger effect = lower value 1.03 | locus YPR141C, strain kar3, stronger effect = lower value 1.04 | locus YPR163C, strain tif3, stronger effect = lower value 1.05 | locus YPR167C, strain met16, stronger effect = lower value 1.03 | strain wtn01, stronger effect = lower value 1.04
active: locus YLR262C, strain YPT6 (second series), stronger effect = lower value 0.701
